Data as given in PubChem BioAssay AID1461 (National Center for Advancing Translational Sciences (NCATS), 2008).
The whole screen tested about 220,000 compounds, of which about 2,300 (1%) were called active. Inconclusive results (about 6%) are left out. The sample holds actives, similar compounds and a random draw of the others, so the mix is not that of the screen. Unmarked numbers belong to inactive results. Calls come from the whole dose curve; as a rule, active = well fitted inhibition curve with a large enough effect; inconclusive = small, poorly fitted or top-dose-only effect, or effect the other way; inactive = no such curve, though single readings can be large or run the other way.

What follows are compounds tested against Neuropeptide S receptor (Homo sapiens) (UniProt Q6W5P4) (assay: qHTS Assay for Antagonists of the Neuropeptide S Receptor: cAMP Signal Transduction). Conditions: CHO-NPSR cells, cAMP TR-FRET, antagonist mode; series mostly up to 38.3 µM; activity change, negative = inhibition: at the top concentration.
Source text: NIH Chemical Genomics Center [NCGC] NIH Molecular Libraries Probe Production centers Network [MLPCN] MLPCN Grant: X01-DA026210-01 Assay Submitter (PI): Heilig, Markus Alexander NCGC Assay Overview: Neuropeptide S receptor (NPSR), previously known as GPR154, is a recently de-orphanized G protein coupled receptor. Its endogenous ligand is the 20 amino acids peptide Neuropeptide S (NPS). […] NPS and its receptor are found in various tissues. Specifically they are highly expressed in brain areas that have been implicated in modulation of arousal, stress and anxiety. Central administration of NPS in mice produces an unusual profile of activity by inducing wakefulness and arousal, while at the same time suppressing anxiety. Therefore, NPSR may represent a novel drug target for the treatment of sleep and anxiety disorders. To identify NPSR antagonists, we developed a cell-based cAMP assay. NPS can stimulate the production of cAMP in Chinese hamster ovary cells stably expressing NPS receptor. This change in intracellular cAMP level can be detected by a homogeneous LANCE cAMP assay based on the TR-FRET (time resolved fluorescence resonance energy transfer) between a europium-labeled cAMP tracer complex and a cAMP-specific antibody labeled with Alexa Fluor 647. The europium-labeled cAMP tracer complex is formed by the tight interaction between Biotin-cAMP (b-cAMP) and streptavidin labeled with Europium-W8044 chelate (Eu-SA). Light pulse at 320 nm excites the europium of the cAMP tracer and the energy emitted is transferred to the Alexa molecule bound to the cAMP antibody, generating a TR-FRET signal at 665 nm. Residual energy from the europium will produce a light at 620 nm. The native unlabeled cAMP from cell lysates competes with the europium-cAMP tracer for antibody binding and reversely reduces the emission signal of Alexa by interrupting FRET between the two labeled molecules. Both emission signals from the FRET donor (620 nm) and the acceptor (665 nm) can be detected by a plate reader in the TRF mode. Expression of result in fluorescence ratio (665 nm/620 nm) helps to normalize differences due to cell density and reagent dispensing. This assay was successfully optimized to a 1536-well plate format.
NCGC Assay Protocol Summary: A Chinese hamster ovary (CHO) cell line stably expressing the NPS receptor (CHO-NPSR) was obtained from Dr. Heilig lab at NIAAA and maintained in F-12 Kaighn's media (Invitrogen, Carlsbad, CA, 21127) supplemented with 10 % FBS, 100 units/ml penicillin, 100 ug/ml streptomycin and 250 ug/ml geneticin at 37C, 5% CO2 in a humidified atmosphere. Before the assay, aliquots of cells were frozen and stored at -135C. The assay was performed in 1536-well format. Data are reported for both the ratio of the two emission wavelengths, and also for the component 'donor' channel, Em2=620. Data were normalized to the controls for basal activity (DMSO only) and 100% inhibition (No NPS control). IC50 values were determined from concentration-response data modeled with the standard Hill equation. NPS 1536-well assay protocol: (1) Fresh or frozen CHO-NPSR cells were suspended in F-12 Kaighn's media supplemented with 10 % FBS, 100 units/ml penicillin and 100 ug/ml streptomycin. Cells were plated at 4 ul/well (1200 cells) to white, tissue culture treated 1536-well plates, and then cultured at 37C, 5 % CO2 for 16 to 30 hours. (2) Add 23 nl/well of compound in DMSO solution. The final titration for each compound was between 0.6 nM and 46 uM. (3) Add 1 ul of stimulation reagent (1X HBSS buffer, 5 mM HEPES, 0.1% BSA, 500 uM RO-201724 (Sigma-Aldrich, B8279), 1.5% Alexa 647-labeled anti-cAMP antibody (from Perkin Elmer), 100 nM NPS) (4) Incubation at 37C, 5 % CO2 for 60 min. (5) Add 1 ul/well detection reagent. Detection reagent was prepared by adding biotin labeled cAMP (4%), streptavidin labeled with Europium-W8044 chelate (1.33%) and TritonX-100 (1%) to detection buffer. […]
% is set by controls: 0 for no effect and ±100 for the full control effect; potency is the fitted concentration of half-maximal effect.
Note: nearly all actives have a fitted effect of over 50% in size.

Chain of Neuropeptide S receptor (Homo sapiens) (Q6W5P4 whole entry, looked up): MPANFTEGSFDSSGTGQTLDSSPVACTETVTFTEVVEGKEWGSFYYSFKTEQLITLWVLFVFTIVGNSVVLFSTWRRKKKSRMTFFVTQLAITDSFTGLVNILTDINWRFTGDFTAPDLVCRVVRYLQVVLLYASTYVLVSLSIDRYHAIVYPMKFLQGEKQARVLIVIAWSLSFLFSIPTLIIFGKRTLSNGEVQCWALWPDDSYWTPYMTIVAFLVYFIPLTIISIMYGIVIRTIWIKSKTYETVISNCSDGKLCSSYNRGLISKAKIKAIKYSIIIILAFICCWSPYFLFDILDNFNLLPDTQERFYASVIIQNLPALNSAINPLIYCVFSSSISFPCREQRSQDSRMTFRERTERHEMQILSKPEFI

Structure (SMILES) | Potency | activity change, negative = inhibition
CCN1CC2C3CCC(C)(O3)C2C1 (stereo not given) | – | -11.5%
COc1ccc(-n2c(O)c(C(C)=Nc3ccc4c(c3)CCC4)c(=O)[nH]c2=O)cc1 | – | 27.1%
CNC(=O)Nc1ccc(C(O)(C(=O)OC)C(F)(F)F)cc1 (stereo not given) | – | 26.3%
CCC(C)n1c(O)c(/C=N/Nc2nc3c(c(=O)n(C)c(=O)n3C)n2C)c(=O)[nH]c1=S (stereo not given) | – | 5.88%
CCCCCCCCCCCCn1ccc(=N)cc1 | 6.31 µM (active) | –
COc1cccc(N2C(=O)NC(=O)/C(=C\c3ccc([N+](=O)[O-])s3)C2=O)c1 | – | -36.3%
Cc1cccc(N2C(=O)NC(=O)/C(=C\c3cnn(-c4ccccc4)c3)C2=O)c1 | 10 µM (active) | –
CN(C)CC1CCCCC1=O (stereo not given) | – | -18.5%
CC1C2Cn3c(nc4ccccc43)C1N(C)O2 (stereo not given) | – | 20.9%
O=C1NC(=O)N(c2ccc(F)cc2)C(=O)/C1=C/c1ccc2c(c1)CCCN2Cc1ccccc1 | – | -19.5%
Fc1ccc(C2N3CCCN23)cc1 (stereo not given) | – | 28.7%
O=c1[nH]c(=O)n(-c2ccc(F)cc2)c(O)c1C=NCCN1CCCCC1 | – | -19.9%
O=c1[nH]c(CN2CC=C(c3ccccc3)CC2)nc2scc(-c3cccs3)c12 | – | 25.8%
CC1=C2C(=O)C3C(CC=C4CC(OC5OC(O)C(O)C(O)C5CO)CCC43C)C2CCC12OC1CC(C)CNC1C2C (stereo not given) | – | 8.99%
O=C1CC(=O)N(Cc2ccccc2)C(=O)N1CCCCCCN1C(=O)CC(=O)N(Cc2ccccc2)C1=O | – | 4.26%
COc1cccc(CN2CCCC(C(=O)c3ccccc3SC)C2)c1O (stereo not given) | – | -42.8%
CC(=O)Cc1ccc(OC(C)C)cc1 | – | -24%
CC(=O)Oc1ccccc1C(=O)Nc1ncc([N+](=O)[O-])s1 | 3.16 µM (active) | –
C/C=C/CC1(CC)C(=O)NC(=S)NC1=O | – | -14.4%
CCOc1cccc(=NC2CCCCC2)c2c(C)[nH]c(C)c12 | 6.31 µM (active) | –
